Compound activity deposited in PubChem by National Center for Advancing Translational Sciences (NCATS).
GRP78 ERSR act – induces the endoplasmic reticulum stress response in human glioma cells; U87-MG GRP78 promoter luciferase reporter, 16 h; Potency, µM, for the others: at the top dose activation, actives largely listed as activators; 420,000 compounds, 0.02% hits; AID 602332; also: series mostly up to about 76 µM; % of control where 0% means no effect; nearly all actives have a fitted effect of over 35% in size
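ERSR induction read as luciferase luminescence (Bright-Glo, 10 min at room temperature) in stably transfected human U87-MG glioma cells exposed to compounds for 16 h, using GRP78 as sensor.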
GLP1R inv ag – inverse agonists of human GLP-1 receptor; HEK293 GLP-1R CRE-luciferase, luminescence, 24 h; GLP-1R form is constitutively active; Potency, µM (series often up to 38.3 µM), without a hit: at the highest dose activity change, negative = inhibition, usual class: inhibitors; 410,000 compounds, 1.6% hits; AID 624417; also: % is scaled to controls: 0 for no effect and ±100 for the full control effect; nearly all actives have a fitted effect of over 55% in size
Target sequence (P43220 whole entry, looked up): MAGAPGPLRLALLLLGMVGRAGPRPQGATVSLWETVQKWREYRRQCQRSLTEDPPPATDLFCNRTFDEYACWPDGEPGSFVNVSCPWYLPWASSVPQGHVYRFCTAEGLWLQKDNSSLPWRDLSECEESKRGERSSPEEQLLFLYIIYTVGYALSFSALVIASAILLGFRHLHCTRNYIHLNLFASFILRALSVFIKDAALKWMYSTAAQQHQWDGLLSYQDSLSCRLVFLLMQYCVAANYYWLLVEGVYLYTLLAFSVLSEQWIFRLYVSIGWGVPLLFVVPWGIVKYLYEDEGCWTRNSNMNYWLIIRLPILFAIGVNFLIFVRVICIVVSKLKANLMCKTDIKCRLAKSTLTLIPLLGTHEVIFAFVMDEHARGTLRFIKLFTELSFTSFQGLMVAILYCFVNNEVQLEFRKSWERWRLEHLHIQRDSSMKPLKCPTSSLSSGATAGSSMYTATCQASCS
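Inverse agonism was detected as reduced cAMP-driven luciferase luminescence after 24 h compound treatment. The cells were HEK293 clones expressing constitutively active human GLP-1R with the reporter. Reporter-only and GPR119 cell lines served as counterscreen controls.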
GLS inh – inhibitors of human glutaminase (GLS); Potency, µM (titrated, usually from 45.5 µM), inactives show at the highest dose activity change, negative = inhibition, most hits filed as inhibitors; O94925; 410,000 compounds, 0.21% hits; GLS enzymatic activity, qHTS titration; also: % is scaled to controls: 0 for no effect and ±100 for the full control effect
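hKGA in 45 mM KH2PO4 (pH 8.2), 0.02% Tween-20 with compound, then 1mM L-Glutamine (stock as added) plus glutamate oxidase/HRP/Amplex red coupling mix. Fluorescence read initially and after 30 min at RT; signal change reflects glutamate formation.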
PTHR1 agonist – activates the human parathyroid hormone receptor PTHR1; Q03431; HEK293 GP2 PTHR1 cells, GloSensor cAMP luminescence, 1 h; Potency, µM (doses to about 115 µM), inactives show top-dose activation, hits mostly activators; 410,000 compounds, 0.075% hits; also: nearly all actives have a fitted effect of over 55% in size
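HEK-293-derived GP2 cells expressing PTHR1 and a GloSensor cAMP reporter, 3,000/well, plated overnight, given luciferin plus IBMX (each 0.5 mM as added) for 1 h at 37 °C, then compound for 1 h at 37 °C. Luminescence was read after 15 min at room temperature.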
GLP1R ag – GLP-1 receptor (human) agonism. P43220. HEK293 GLP-1R CRE-luciferase, luminescence, 4-6 h; cells express a hypersensitive GLP-1R form. Potency, µM (doses to about 45.6 µM), for the others: top-dose activation, hits mostly activators. 380,000 compounds, 0.007% hits. AID 624172; also: % of control where 0% means no effect
12-LOX inh – blocks human arachidonate 12S-lipoxygenase. Potency, µM (highest dose often 108 µM), without a hit: at the top dose activity change, negative = inhibition, hits mostly inhibitors. 580,000 compounds, 1.1% hits. purified 12hLO, xylenol orange hydroperoxide absorbance; also: % is scaled to controls: 0 for no effect and ±100 for the full control effect
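Hydroperoxide product was detected by ferrous iron/xylenol orange as the 573 to 405 nm absorbance ratio. Arachidonic acid at 40 uM (final) was turned over for 30 min at room temperature by 150 nM human 12hLO, pH 7.0 Hepes buffer, after 15 min compound preincubation.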
* = called active by the depositor; i = inactive; ? = inconclusive; . = no result given; ! = not confirmed by another sample; [ ] = another dose, or the depositor's remark. A selection: hits, their analogues and other compounds. The true share with any hit is near 2.3%. Calls follow the shape of the dose curve; as a rule, active = well fitted curve in the direction sought with a large enough effect; inconclusive = small, poorly fitted or top-dose-only effect, or another doubt; inactive = no such curve, though single readings can be large; an effect the other way counts as inactive or inconclusive. Potency is read from the fitted curve at half-maximal effect.

SMILES	GRP78 ERSR act	GLP1R inv ag	GLS inh	PTHR1 agonist	GLP1R ag	12-LOX inh
Cc1ccc(C)c(OCCN)c1	.	.	.	.	.	15%
COc1ccccc1-c1nnc(SCc2csc(Nc3ccc(C)cc3)n2)o1	.	.	.	.	.	40µM*
CC(=O)c1cn(CC(=O)NC2CCCCCC2)c2ccccc12	.	.	.	.	.	15%
O=C(C(=O)N1CCN(c2ccc(F)cc2)CC1)c1c[nH]c2ccccc12	-5%	1%[0.307 µM]	5%	-19%	-2%	14%
Cc1nc(C(F)(F)F)ccc1C(=O)N1CCC1(C)C(=O)NS(=O)(=O)c1cccc(F)c1 (configuration not stated)	-2%	19%	-11%	-25%	-4%	45µM*
CSc1ccccc1NC(=O)c1ccc(C)s1	.	.	.	.	.	43%
Cn1c(=O)c2c(ncn2CC(O)COc2ccc(C(C)(C)C)cc2)n(C)c1=O (configuration not stated)	.	.	.	.	.	-9%
S=C(NNC(=S)NC1CCCCC1)NC1CCCCC1	.	.	.	.	.	-8%
COc1cc(OC)cc(C(=O)NCCc2csc(-c3ccc(C(F)(F)F)cc3)n2)c1	-2%	10µM*	-4%	-1%	.	0%
Cc1ccc(CN2CCC(CNC(=O)Nc3cn(CC(C)C)c(=O)c4ccccc34)C2)cc1 (configuration not stated)	.	.	.	.	.	45µM*
COc1ccccc1CN(C)CC(=O)NC(=O)NC1CCCC1	.	.	.	.	.	30%
COCCOc1cccc(N)c1	.	.	.	.	.	4%
CCCC(=O)Nc1cc(-c2ccccc2OC)[nH]n1	.	.	.	.	.	-4%
Cc1ccc(C(=O)N2CCC3(CC2)NC(=O)N(c2ccccc2Cl)N3)cc1C	.	.	.	.	.	1.3µM*
O=C(NC(=S)NCc1ccc(-c2nc3ccccc3s2)cc1)c1ccco1	-2%	-13%	7%	-12%	-15%	11µM*
O=c1[nH]c(CSc2nnc(Cc3ccccc3)o2)nc2ccccc12	-2%	8%	-6%	i	-1%	-6%
O=C(NCc1ccccc1F)Nc1ccc2oc(C3CC3)nc2c1	.	.	.	.	.	-4%
COc1ccc(CN2CCN(CCCCOc3ccc(Cl)cc3)CC2)c(OC)c1OC	-3%	7.9µM*	-4%	-22%	3%	-31%
CCc1ccc2occ(CC(=O)N(Cc3ccc(F)cc3)C3CCS(=O)(=O)C3)c2c1 (configuration not stated)	.	.	.	.	.	5%
CCc1cccc(CC)c1-n1c(SCC(=O)N2CCCc3ccccc32)nc(O)cc1=O	-2%	10µM*	?	-19%	-1%	-10%
Cc1ccc2c(c1)Oc1ccc(NC(=O)CCl)cc1C(=O)N2	-14%	11µM*	-7%	-31%	7%	?
COc1ccc2c(CN3CCCC(C(F)(F)F)C3)cc(=O)oc2c1 (configuration not stated)	.	.	.	.	.	-8%
CC(C)N1C(=O)[C@@H]2[C@@H](CCN2C(=O)CSCC(=O)O)N(Cc2cccc(F)c2)C1=O	.	.	.	.	.	35µM*
Cc1cc(C)cc(OCCSc2nc3ccc(NC(=O)c4cccs4)cc3s2)c1	-2%	10µM*	3%	i	.	-21%
Cc1cc(C)c2c(=O)n(CC(=O)Nc3ccc(Cl)cc3)sc2n1	-2%	8%	?	-14%	-2%	1.3µM*
SMILES	GRP78 ERSR act	GLP1R inv ag	GLS inh	PTHR1 agonist	GLP1R ag	12-LOX inh
COc1ccccc1Nc1nc(N)nc(CCl)n1	0%	4%	-13%	i	6%	0%
O=C(CCc1ncc(-c2ccccc2F)o1)Nc1ccc(Cl)cc1F	.	.	.	.	.	19%
O=C(OCc1cccc(Cl)c1)c1cc([N+](=O)[O-])ccc1N1CCOCC1	-3%	?	3%	-42%	?	-19%
CCCCCn1c(-c2ccco2)nc2nc3ccccc3nc21	2%	?	4%	i	?	35µM*
Cc1cccc(C(=O)N2CCC(=O)N(C(COCc3cccc(C(F)(F)F)c3)Cc3ccccc3)CC2)c1 (configuration not stated)	-4%	?	10%	i	-3%	-8%
COc1ccc(S(=O)(=O)Nc2ccccc2-c2nnn(CC(=O)Nc3ccccc3OC)n2)cc1	0%	?	-2%	-26%	-3%	2%
Cc1cccc(CNc2cc(-c3ccoc3)ncn2)c1	-1%	.	.	.	.	18µM*
CC(=O)NC1(C)CCN(Cc2cccc(-c3ccc4c(ccn4C)c3)c2)C1 (configuration not stated)	.	.	.	.	.	32µM*
CC1=C(C(=O)N(C)C)CC(CC(=O)NC(c2ccccc2)c2ccccc2)C(=O)N1Cc1ccc(C(C)(C)C)cc1 (configuration not stated)	0%	?	-1%	i	2%	0%
O=C(CCCSc1nc(-c2ccco2)cc(C(F)(F)F)n1)Nc1ccc2c(c1)OCO2	-7%	10µM*	1%	i	4%	56%
O=C(NC(=S)N1CCN(c2ccc(Cl)cc2[N+](=O)[O-])CC1)c1cccs1	0%	10µM*	1%	-4%	-22%	.
COc1ccc(-c2cc(N3CCCN(C(=O)C(C)c4ccccc4)CC3)n[nH]2)cc1 (configuration not stated)	.	.	.	.	.	45%
CCc1sc(C(=O)OCC(=O)N2CCC(c3ccccc3)=N2)cc1C	.	.	.	.	.	-17%
N#C/C(=C\c1ccc(O)c(O)c1)S(=O)(=O)c1ccccc1	-6%	14%	25%	-5%[57.5 µM]	1%	3.2µM*
O=C(Nc1ccc2c(c1)OCCO2)c1cc2sccc2n1Cc1ccc(F)cc1	-6%	5.6µM*	-9%	-22%[57.5 µM]	-11%	0%[57.4 µM]
Cc1cccc(OCC(=O)Nc2ccc(S(=O)(=O)Nc3onc(C)c3C)cc2)c1C	-2%	-14%	0%	-18%	-1%	40µM*!
CCOC(=O)C1=C(C)NC(C)=C(C(=O)OCC)C1c1cccc([N+](=O)[O-])c1	-2%	10µM*	5%	-21%	-4%	?
Cc1ccc2nc(SCC3CCCCO3)[nH]c2c1 (configuration not stated)	-13%	3.5µM*	5%	-92%	2%	-3%
Cc1ccc(NC(=S)N(Cc2ccc(Br)cc2)Cc2ccc(C(=O)O)cc2)cc1C	3%	-25%	0%	-31%	0%	40µM*
Cc1cccc(C)c1Nc1c(-c2ccc(O)cc2)nc2sccn12	-1%	?	27%	-3%	.	20µM*
O=C(Cn1c2c(c(-c3ccccc3)cc1=O)CCCC2)N1CCCCCC1	-1%	13µM*	-8%	-17%	3%	-1%
COc1ccc(CN2CCCC3(C2)C(=NC2CCCC2)NC(=O)N3c2cccnc2)cc1 (configuration not stated)	.	.	.	.	.	6%[6.33 µM]
O=C(CN1CCOCC1)Nc1ccc(OCc2ccccc2)cc1	3%	-1%	1%	-10%[57.5 µM]	-2%	0%
O=C(C(Sc1nncn1-c1ccccc1)c1ccccc1)N1CCOCC1 (configuration not stated)	.	.	.	.	.	19%
Cc1ccccc1-c1nnn(Cc2cc(=O)oc3c(C)c(C)ccc23)n1	.	.	.	.	.	14%
